# Measured values from the supplement of paper PMC11732987, “Enantioselective OTUD7B fragment discovery through chemoproteomics screening and high-throughput optimisation” (Communications Chemistry, 2025).
# Values without a mark were called inactive.
# What was measured:
# Assay in all cases: log2 ratio of Biotin-Ahx-Ub-VS probe labelling (fragment/DMSO); higher = less target engagement (more negative = stronger competition), active = hit call of the paper (q ≤ 0.05, log2 ratio ≤ -1)
# Settings in all cases: compound concentration: 200 uM; treatment time: 3 h
# [1] = molecular target: T1, ALG13 (UniProt Q9NP73)
# T1 sequence (whole entry): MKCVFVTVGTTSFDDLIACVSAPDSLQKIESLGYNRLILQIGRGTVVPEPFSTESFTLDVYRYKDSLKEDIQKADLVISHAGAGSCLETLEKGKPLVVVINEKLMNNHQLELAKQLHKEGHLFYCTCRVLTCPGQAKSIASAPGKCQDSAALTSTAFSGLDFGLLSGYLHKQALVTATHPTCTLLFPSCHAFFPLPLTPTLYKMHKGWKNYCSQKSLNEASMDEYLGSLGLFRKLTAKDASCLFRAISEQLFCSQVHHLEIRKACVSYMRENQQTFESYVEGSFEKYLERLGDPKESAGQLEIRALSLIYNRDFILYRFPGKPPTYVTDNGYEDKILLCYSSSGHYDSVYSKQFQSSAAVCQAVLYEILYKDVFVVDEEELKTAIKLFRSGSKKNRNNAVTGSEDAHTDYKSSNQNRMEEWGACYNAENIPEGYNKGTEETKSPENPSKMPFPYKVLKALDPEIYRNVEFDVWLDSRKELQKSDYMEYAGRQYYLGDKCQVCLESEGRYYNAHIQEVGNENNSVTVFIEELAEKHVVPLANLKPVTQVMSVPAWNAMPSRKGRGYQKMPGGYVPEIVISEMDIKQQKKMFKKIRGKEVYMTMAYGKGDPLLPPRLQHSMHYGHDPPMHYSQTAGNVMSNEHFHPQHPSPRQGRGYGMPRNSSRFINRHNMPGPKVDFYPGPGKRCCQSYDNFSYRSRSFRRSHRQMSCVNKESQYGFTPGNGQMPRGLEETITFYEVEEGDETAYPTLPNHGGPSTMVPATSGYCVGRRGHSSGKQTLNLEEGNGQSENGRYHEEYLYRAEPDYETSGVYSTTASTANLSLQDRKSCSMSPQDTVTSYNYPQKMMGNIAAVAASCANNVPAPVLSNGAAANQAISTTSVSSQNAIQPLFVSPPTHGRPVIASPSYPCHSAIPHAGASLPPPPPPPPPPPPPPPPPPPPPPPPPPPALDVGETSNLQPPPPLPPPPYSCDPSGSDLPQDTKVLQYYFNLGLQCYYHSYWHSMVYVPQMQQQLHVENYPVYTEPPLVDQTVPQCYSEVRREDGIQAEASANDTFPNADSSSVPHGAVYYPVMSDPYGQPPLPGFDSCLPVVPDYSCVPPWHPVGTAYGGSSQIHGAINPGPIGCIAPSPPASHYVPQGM
# Method in brief: (§1)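 Fragment (200 µM) or vehicle was incubated for 3 h with triplicate HEK293T lysate samples of 495 µg, which were then treated with Biotin-Ahx-Ub-VS at 0.5 µM final for 1 h. Labelled DUBs were enriched on NeutrAvidin, digested with LysC and trypsin, and analysed by diaPASEF LC-MS/MS. Values are average log2 fragment/vehicle ratios from an unpaired t-test on global-median-normalised Spectronaut label-free quantities, using proteins with ≥2 unique peptides.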
# [2] = molecular target: ATXN3 (UniProt P54252)
# Chain of ATXN3 (P54252 whole entry): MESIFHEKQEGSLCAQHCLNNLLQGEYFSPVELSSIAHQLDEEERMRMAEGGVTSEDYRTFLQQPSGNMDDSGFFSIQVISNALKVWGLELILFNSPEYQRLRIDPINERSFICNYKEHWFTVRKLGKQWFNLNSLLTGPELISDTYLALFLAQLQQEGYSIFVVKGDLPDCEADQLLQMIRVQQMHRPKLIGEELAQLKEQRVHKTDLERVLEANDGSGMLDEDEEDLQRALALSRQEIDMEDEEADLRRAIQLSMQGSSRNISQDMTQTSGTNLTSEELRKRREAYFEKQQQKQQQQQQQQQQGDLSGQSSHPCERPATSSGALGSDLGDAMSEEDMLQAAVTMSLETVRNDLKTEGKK
# Method in brief: as §1
# [3] = molecular target: T2, BAP1 (UniProt Q92560)
# T2 sequence (whole entry): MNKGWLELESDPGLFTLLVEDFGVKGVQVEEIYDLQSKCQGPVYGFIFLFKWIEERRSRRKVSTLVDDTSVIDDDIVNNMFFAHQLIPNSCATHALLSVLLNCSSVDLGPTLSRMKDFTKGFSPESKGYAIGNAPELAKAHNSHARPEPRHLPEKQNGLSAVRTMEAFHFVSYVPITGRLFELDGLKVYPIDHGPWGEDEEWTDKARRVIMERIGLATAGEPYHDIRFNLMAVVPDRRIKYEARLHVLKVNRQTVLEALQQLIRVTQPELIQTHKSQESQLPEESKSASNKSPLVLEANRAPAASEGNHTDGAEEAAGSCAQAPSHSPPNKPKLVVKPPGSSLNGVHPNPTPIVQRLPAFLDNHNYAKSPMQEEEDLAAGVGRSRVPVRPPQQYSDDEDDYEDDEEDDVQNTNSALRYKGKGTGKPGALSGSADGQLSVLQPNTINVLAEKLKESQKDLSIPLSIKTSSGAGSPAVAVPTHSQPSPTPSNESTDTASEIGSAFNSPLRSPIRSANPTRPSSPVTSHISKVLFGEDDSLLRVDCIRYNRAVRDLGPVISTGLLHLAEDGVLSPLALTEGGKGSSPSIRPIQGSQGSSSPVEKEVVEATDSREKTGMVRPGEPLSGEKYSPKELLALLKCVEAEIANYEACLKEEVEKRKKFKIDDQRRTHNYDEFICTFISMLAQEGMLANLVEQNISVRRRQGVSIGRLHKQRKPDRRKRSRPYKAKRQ
# Method in brief: as §1
# [4] = molecular target: EIF3F (UniProt O00303)
# Chain of EIF3F (O00303 whole entry): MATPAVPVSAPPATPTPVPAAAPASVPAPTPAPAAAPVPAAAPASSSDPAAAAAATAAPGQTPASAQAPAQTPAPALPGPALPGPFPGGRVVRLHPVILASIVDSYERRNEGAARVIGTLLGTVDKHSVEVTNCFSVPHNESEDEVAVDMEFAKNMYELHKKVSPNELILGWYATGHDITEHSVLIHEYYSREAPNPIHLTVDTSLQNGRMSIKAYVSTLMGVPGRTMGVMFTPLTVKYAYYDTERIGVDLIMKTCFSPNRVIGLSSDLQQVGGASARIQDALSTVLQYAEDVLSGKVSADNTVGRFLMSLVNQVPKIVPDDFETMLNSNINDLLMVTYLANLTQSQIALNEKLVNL
# Method in brief: as §1
# [5] = molecular target: EIF3H (UniProt O15372)
# Chain of EIF3H (O15372 whole entry): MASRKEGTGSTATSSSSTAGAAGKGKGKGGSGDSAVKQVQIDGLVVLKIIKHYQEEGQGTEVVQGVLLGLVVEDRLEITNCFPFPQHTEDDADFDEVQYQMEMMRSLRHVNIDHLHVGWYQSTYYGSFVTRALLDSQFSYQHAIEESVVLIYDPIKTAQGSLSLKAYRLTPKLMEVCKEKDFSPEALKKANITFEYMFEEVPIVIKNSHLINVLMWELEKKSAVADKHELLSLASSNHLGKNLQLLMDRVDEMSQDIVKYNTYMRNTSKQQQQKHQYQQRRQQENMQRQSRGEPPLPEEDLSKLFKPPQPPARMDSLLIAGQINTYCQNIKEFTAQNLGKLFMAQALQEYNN
# Method in brief: as §1
# [6] = molecular target: T3, FAM105A (UniProt Q9NUU6)
# T3 sequence (whole entry): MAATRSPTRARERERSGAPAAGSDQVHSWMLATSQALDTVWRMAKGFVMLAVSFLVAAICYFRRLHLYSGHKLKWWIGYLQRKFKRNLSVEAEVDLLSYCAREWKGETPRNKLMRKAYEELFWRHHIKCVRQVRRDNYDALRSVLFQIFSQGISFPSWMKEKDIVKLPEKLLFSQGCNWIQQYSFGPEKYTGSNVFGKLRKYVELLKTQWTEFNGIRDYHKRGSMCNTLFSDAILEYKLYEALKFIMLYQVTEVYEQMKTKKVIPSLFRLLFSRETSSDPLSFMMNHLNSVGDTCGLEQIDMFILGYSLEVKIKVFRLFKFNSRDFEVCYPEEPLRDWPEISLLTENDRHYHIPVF
# Method in brief: as §1
# [7] = molecular target: OTUB1 (UniProt Q96FW1)
# Chain of OTUB1 (Q96FW1 whole entry): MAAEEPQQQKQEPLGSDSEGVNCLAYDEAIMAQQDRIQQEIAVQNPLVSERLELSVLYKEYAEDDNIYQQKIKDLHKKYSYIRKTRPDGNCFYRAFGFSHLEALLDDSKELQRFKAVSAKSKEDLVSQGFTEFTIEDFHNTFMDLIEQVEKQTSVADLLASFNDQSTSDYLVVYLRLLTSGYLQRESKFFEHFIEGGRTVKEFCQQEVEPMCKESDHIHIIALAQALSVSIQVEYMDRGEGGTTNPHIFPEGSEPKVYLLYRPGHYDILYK
# Method in brief: as §1
# [8] = molecular target: T4, OTUD4 (UniProt Q01804)
# T4 sequence (whole entry): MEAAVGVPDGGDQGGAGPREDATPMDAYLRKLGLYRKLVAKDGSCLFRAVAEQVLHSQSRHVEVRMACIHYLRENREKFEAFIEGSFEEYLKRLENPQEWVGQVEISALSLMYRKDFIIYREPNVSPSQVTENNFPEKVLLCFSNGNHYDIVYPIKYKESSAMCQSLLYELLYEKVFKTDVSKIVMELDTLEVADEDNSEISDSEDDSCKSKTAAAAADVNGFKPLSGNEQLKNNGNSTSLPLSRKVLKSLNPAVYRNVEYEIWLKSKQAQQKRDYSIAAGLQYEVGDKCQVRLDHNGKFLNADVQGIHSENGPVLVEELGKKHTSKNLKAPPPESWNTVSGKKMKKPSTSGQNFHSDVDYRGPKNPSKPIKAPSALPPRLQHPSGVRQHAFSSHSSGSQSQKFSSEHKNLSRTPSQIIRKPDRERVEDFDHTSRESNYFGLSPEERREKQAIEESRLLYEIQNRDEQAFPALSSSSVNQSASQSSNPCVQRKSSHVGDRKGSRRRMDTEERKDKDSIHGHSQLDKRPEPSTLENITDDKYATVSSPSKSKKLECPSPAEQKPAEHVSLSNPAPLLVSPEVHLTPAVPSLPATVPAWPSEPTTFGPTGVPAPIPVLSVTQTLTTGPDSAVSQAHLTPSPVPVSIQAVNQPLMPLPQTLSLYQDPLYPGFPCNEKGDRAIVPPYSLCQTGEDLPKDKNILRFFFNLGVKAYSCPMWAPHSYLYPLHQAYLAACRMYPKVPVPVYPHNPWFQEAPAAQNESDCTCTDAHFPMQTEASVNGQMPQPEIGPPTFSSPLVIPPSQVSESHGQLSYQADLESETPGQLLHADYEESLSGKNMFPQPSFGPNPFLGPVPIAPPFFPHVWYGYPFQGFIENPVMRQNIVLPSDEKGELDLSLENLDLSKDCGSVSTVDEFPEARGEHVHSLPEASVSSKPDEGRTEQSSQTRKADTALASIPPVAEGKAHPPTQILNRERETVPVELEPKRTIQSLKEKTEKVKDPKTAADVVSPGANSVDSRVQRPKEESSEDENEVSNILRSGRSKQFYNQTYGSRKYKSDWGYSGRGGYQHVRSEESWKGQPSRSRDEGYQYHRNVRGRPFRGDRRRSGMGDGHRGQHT
# Method in brief: as §1
# [9] = molecular target: T5, OTUD5 (UniProt Q96G74)
# T5 sequence (whole entry): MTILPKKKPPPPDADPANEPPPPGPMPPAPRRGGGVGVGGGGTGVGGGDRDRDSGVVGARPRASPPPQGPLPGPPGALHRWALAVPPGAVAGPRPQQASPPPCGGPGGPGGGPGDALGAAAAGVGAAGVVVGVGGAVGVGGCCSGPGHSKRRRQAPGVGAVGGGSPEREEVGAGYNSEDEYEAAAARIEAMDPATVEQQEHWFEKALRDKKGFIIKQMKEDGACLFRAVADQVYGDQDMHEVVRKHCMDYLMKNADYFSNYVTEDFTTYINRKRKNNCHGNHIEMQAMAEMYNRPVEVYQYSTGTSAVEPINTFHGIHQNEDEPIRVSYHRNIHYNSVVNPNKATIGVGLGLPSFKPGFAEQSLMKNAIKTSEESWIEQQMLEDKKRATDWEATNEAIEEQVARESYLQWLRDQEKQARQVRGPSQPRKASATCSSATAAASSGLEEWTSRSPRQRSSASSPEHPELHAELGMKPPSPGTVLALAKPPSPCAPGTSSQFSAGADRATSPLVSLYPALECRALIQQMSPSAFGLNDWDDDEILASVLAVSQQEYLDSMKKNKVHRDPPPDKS
# Method in brief: as §1
smiles,measurement,setting,value
CC(NC(=O)CCl)c1cccc2ccccc12 (centres undefined),log2 ratio of Biotin-Ahx-Ub-VS probe labelling,[1],0.0911
same,log2 ratio of Biotin-Ahx-Ub-VS probe labelling,[2],-0.129
same,log2 ratio of Biotin-Ahx-Ub-VS probe labelling,[3],-4.13 (active)
same,log2 ratio of Biotin-Ahx-Ub-VS probe labelling,[4],-0.0141
same,log2 ratio of Biotin-Ahx-Ub-VS probe labelling,[5],-0.0531
same,log2 ratio of Biotin-Ahx-Ub-VS probe labelling,[6],-0.022
same,log2 ratio of Biotin-Ahx-Ub-VS probe labelling,[7],-0.352
same,log2 ratio of Biotin-Ahx-Ub-VS probe labelling,[8],-1.01 (active)
same,log2 ratio of Biotin-Ahx-Ub-VS probe labelling,[9],-0.234
